Reference: PubChem BioAssay (NCATS)
Records with an inconclusive call do not appear. A call without a number means that no potency is given here. Activity calls are given as the source filed them. The call rests on the fitted dose curve; in most records, active means well fitted inhibition curve with a large enough effect; inconclusive means small, poorly fitted or top-dose-only effect; inactive means flat fitted curve, though single readings scatter.

What was measured:
Experiment in all cases: qHTS profiling for inhibitors of Plasmodium falciparum proliferation (AID 504749); further: nearly all actives have a fitted effect of over 60% in size
Conditions in all cases: P. falciparum in erythrocytes, SYBR Green DNA, 72 h; series mostly up to 28.7 µM
CP201 = tested on: CP201
How it was run: (§1)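 SYBR Green fluorescence (ex 485 nm, em 535 nm) reports parasite DNA after 72 h compound exposure of infected red cells at 0.3% parasitemia, 2.5% hematocrit; signal normalized to 0.29 uM artemisinin and vehicle wells.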

CP203 = tested on: CP203
How it was run: as §1

CP211 = tested on: CP211
How it was run: as §1

CP215 = tested on: CP215
How it was run: as §1

CP217 = tested on: CP217
How it was run: as §1

CP237 = tested on: CP237
How it was run: as §1

CP238 = tested on: CP238
How it was run: as §1

CP247 = tested on: CP247
How it was run: as §1

CP250 = tested on: CP250
How it was run: as §1

CP252 = tested on: CP252
How it was run: as §1

CP256 = tested on: CP256
How it was run: as §1

CP260 = tested on: CP260
How it was run: as §1

CP262 = tested on: CP262
How it was run: as §1

CP265 = tested on: CP265
How it was run: as §1

CP266 = tested on: CP266
How it was run: as §1

CP268 = tested on: CP268
How it was run: as §1

CP269 = tested on: CP269
How it was run: as §1

CP286 = tested on: CP286
How it was run: as §1

CP291 = tested on: CP291
How it was run: as §1

CP297 = tested on: CP297
How it was run: as §1
Potency means the concentration at half of the fitted maximal effect.

Row | SMILES | Potency (CP201) | Potency (CP203) | Potency (CP211) | Potency (CP215) | Potency (CP217) | Potency (CP237) | Potency (CP238) | Potency (CP247) | Potency (CP250) | Potency (CP252) | Potency (CP256) | Potency (CP260) | Potency (CP262) | Potency (CP265) | Potency (CP266) | Potency (CP268) | Potency (CP269) | Potency (CP286) | Potency (CP291) | Potency (CP297)
1 | CN1C(=O)OC(C)(C)C1=O | inactive | inactive | inactive | inactive | inactive | inactive | inactive | inactive | inactive | inactive | inactive | inactive | inactive | inactive | inactive | inactive | inactive | inactive | inactive | inactive
2 | NCCN | inactive | inactive | inactive | inactive | inactive | inactive | inactive | inactive | inactive | inactive | inactive | inactive | inactive | inactive | inactive | inactive | inactive | inactive | inactive | inactive
3 | C=C(C)C1CC=C(C)CC1 (configuration not stated) | inactive | inactive | inactive | inactive | inactive | inactive | inactive | inactive | inactive | inactive | inactive | inactive | inactive | inactive | inactive | inactive | inactive | inactive | inactive | inactive
4 | CCCOC(=O)c1ccccc1O | inactive | inactive | inactive | inactive | inactive | inactive | inactive | inactive | inactive | inactive | inactive | inactive | inactive | inactive | inactive | inactive | inactive | inactive | inactive | inactive
5 | CC/C=C\C/C=C\C/C=C\CCCCCCCC(=O)O | inactive | inactive | inactive | inactive | inactive | inactive | inactive | inactive | inactive | inactive | inactive | inactive | inactive | inactive | inactive | inactive | inactive | inactive | inactive | inactive
6 | OCl | inactive | inactive | inactive | inactive | inactive | inactive | inactive | inactive | inactive | inactive | inactive | inactive | inactive | inactive | inactive | inactive | inactive | inactive | inactive | inactive
7 | Cc1ccccn1 | inactive | inactive | inactive | inactive | inactive | inactive | inactive | inactive | inactive | inactive | inactive | inactive | inactive | inactive | inactive | inactive | inactive | inactive | inactive | inactive
8 | COc1cc2c(cc1OC)[C@@H](Cc1cc(OC)c(OC)c(OC)c1)[N+](C)(CCCOC(=O)CC/C=C/CCC(=O)OCCC[N+]1(C)CCc3cc(OC)c(OC)cc3[C@H]1Cc1cc(OC)c(OC)c(OC)c1)CC2 (some centres not stated) | inactive | inactive | inactive | inactive | inactive | inactive | inactive | inactive | inactive | inactive | inactive | inactive | inactive | inactive | inactive | inactive | inactive | inactive | inactive | inactive
9 | CCOC(=O)c1cc(-c2ccccc2)nc2ccc(C)cc12 | inactive | inactive | inactive | inactive | inactive | inactive | inactive | inactive | inactive | inactive | inactive | inactive | inactive | inactive | inactive | inactive | inactive | inactive | inactive | inactive
10 | CCC(C)[C@@H](N)C(=O)O (some centres not stated) | inactive | inactive | inactive | inactive | inactive | inactive | inactive | inactive | inactive | inactive | inactive | inactive | inactive | inactive | inactive | inactive | inactive | inactive | inactive | inactive
11 | O=C(O)C1=C(CSc2nnnn2CS(=O)(=O)O)CS[C@@H]2[C@H](NC(=O)[C@H](O)c3ccccc3)C(=O)N12 | inactive | inactive | inactive | inactive | inactive | inactive | inactive | inactive | inactive | inactive | inactive | inactive | inactive | inactive | inactive | inactive | inactive | inactive | inactive | inactive
12 | OB(O)O | inactive | inactive | inactive | inactive | inactive | inactive | inactive | inactive | inactive | inactive | inactive | inactive | inactive | inactive | inactive | inactive | inactive | inactive | inactive | inactive
13 | O=C1c2ccccc2C(=O)C1c1ccc(Cl)cc1 | inactive | inactive | inactive | inactive | inactive | inactive | inactive | inactive | inactive | inactive | inactive | inactive | inactive | inactive | inactive | inactive | inactive | inactive | inactive | inactive
14 | O=C1c2ccccc2C(=O)C1c1ccc(F)cc1 | inactive | inactive | inactive | inactive | inactive | inactive | inactive | inactive | inactive | inactive | inactive | inactive | inactive | inactive | inactive | inactive | inactive | inactive | inactive | inactive
15 | CC(CC=O)CCCC(C)(C)O (configuration not stated) | inactive | inactive | inactive | inactive | inactive | inactive | inactive | inactive | inactive | inactive | inactive | inactive | inactive | inactive | inactive | inactive | inactive | inactive | inactive | inactive
16 | O=C(NNCS(=O)(=O)O)c1ccncc1 | inactive | inactive | inactive | inactive | inactive | inactive | inactive | inactive | inactive | inactive | inactive | inactive | inactive | inactive | inactive | inactive | inactive | inactive | inactive | inactive
17 | CC1=CC(=C(c2ccc(N)cc2)c2ccc(N)cc2)C=CC1=N | 5.36 µM (active) | 4.26 µM (active) | 4.26 µM (active) | 4.78 µM (active) | 3.55 µM (active) | 3.16 µM (active) | 3.55 µM (active) | 1.12 µM (active) | 1 µM (active) | 3.16 µM (active) | 2.24 µM (active) | 2.51 µM (active) | 4.78 µM (active) | 3.16 µM (active) | 7.57 µM (active) | 6.01 µM (active) | 4.26 µM (active) | 1.41 µM (active) | 3.01 µM (active) | 4.78 µM (active)
18 | O=P(O)(O)OP(=O)(O)OP(=O)(O)O | inactive | inactive | inactive | inactive | inactive | inactive | inactive | inactive | inactive | inactive | inactive | inactive | inactive | inactive | inactive | inactive | inactive | inactive | inactive | inactive
19 | CN(C)c1ccc(C(=C2C=CC(=[N+](C)C)C=C2)c2c(O)c(S(=O)(=O)[O-])cc3cc(S(=O)(=O)O)ccc23)cc1 | inactive | inactive | inactive | inactive | inactive | inactive | inactive | inactive | inactive | inactive | inactive | inactive | inactive | inactive | inactive | inactive | inactive | inactive | inactive | inactive
20 | CCN(CC)C(=S)S | inactive | inactive | inactive | inactive | inactive | inactive | inactive | inactive | inactive | inactive | inactive | inactive | inactive | inactive | inactive | inactive | inactive | inactive | inactive | inactive
21 | O=C(/C=C/c1cccc(F)c1)NC1CC1 | inactive | inactive | inactive | inactive | inactive | inactive | inactive | inactive | inactive | inactive | inactive | inactive | inactive | inactive | inactive | inactive | inactive | inactive | inactive | inactive
22 | CC(=O)N=c1sc(S(N)(=O)=O)nn1C | inactive | inactive | inactive | inactive | inactive | inactive | inactive | inactive | inactive | inactive | inactive | inactive | inactive | inactive | inactive | inactive | inactive | inactive | inactive | inactive
23 | COc1ccccc1N1CCN(CCCC(=O)c2ccc(F)cc2)CC1 | inactive | inactive | inactive | inactive | inactive | inactive | inactive | inactive | inactive | inactive | inactive | inactive | inactive | inactive | inactive | inactive | inactive | inactive | inactive | inactive
24 | OC1OC[C@@H](O)[C@H](O)[C@@H]1O (some centres not stated) | inactive | inactive | inactive | inactive | inactive | inactive | inactive | inactive | inactive | inactive | inactive | inactive | inactive | inactive | inactive | inactive | inactive | inactive | inactive | inactive
25 | CC12CCC(C[N+](C)(CCC[N+](C)(C)C)C1)C2(C)C (configuration not stated) | inactive | inactive | inactive | inactive | inactive | inactive | inactive | inactive | inactive | inactive | inactive | inactive |  | inactive | inactive | inactive | inactive | inactive | inactive | inactive
26 | CN(C)C=Nc1c(I)cc(I)c(CCC(=O)O)c1I | inactive | inactive | inactive | inactive | inactive | inactive | inactive | inactive | inactive | inactive | inactive | inactive | inactive | inactive | inactive |  | inactive | inactive | inactive | 
